In the assay the test system is Leishmania donovani. Kind of assay: Leishmania intramacrophage assay. Format: functional, organism-based. More on the design: scale not given: in the data most compounds retested in dose-response had high values.

In all, about 69,000 compounds went through this assay and about 1,000 (1.4%) showed an effect of 50% or more. Only a selection was taken, and strong results are over-represented in it overall.

Turning to `CCC[C@H]1CN(S(C)(=O)=O)C[C@@H]1NC(=O)CCCn1ccnc1`, the “Percent Effect” value (30.3 µM, […]) is given as -3.317%.

Take `CC(C)CCN(C)C(=O)c1cc(CN2CCC(O)CC2)on1`: the “Percent Effect” value (30.3 µM, […]) was 25.01%.

On to `O=C(CS(=O)(=O)Cc1nnnn1C1CC1)NCC1CC1`, for which the “Percent Effect” value (30.3 µM, […]) turned out to be 7.259%.

On to `Cc1ccc2cccc(C(=O)NCC3CCN(C(C)C)C3)c2n1` (configuration not stated), for which the “Percent Effect” value (30.3 µM, […]) was determined as 6.487%.

For `Cc1cccc(CN2CCC3(CCN(c4ccccn4)C3)C2=O)c1.O=C(O)C(F)(F)F` (configuration not stated), the “Percent Effect” value (30 µM, 30.03 µM) came out at 41.53%.

On to `CC1=N[C@@]2(CC[C@@H]3CN(Cc4ccccc4F)C[C@@H]32)C(=O)N1CC1CC1.O=C(O)C(F)(F)F`, for which, where the note is “30 µM, 30.03 µM”, the “Percent Effect” value is on record as 16.75%.

`CN1CCN(C)c2cc(NC(=O)c3cc[nH]n3)ccc2C1`: the “Percent Effect” value (30.3 µM, […]) is 24.5%.

With `COc1ccc(OC)c(C2CCN(C(=O)CCc3n[nH]c(N)n3)C2)c1` (configuration not stated), the “Percent Effect” value (30.3 µM, […]) stood at 25.04%.

Turning to `NC(=O)CCSCc1cc(Br)cc2cccnc12`, where the note is “30.3 µM, […]”, the “Percent Effect” value is recorded as 18.7%.

With `CNC(=O)NC(=O)CCSCc1cc(F)cc2cccnc12`, the “Percent Effect” value (30.3 µM, […]) worked out at 2.728%.

For the compound `NC(=O)NC(=O)CCSCc1cc(F)cc2cccnc12`, the “Percent Effect” value (30.3 µM, […]) is listed as 50.58%.

Take `CC(C)CN1C[C@H]2CCN(C(=O)NC3CCCC3)CC[C@H]2S1(=O)=O`: the “Percent Effect” value (30.3 µM, […]) turned out to be 5.795%.

For the compound `Cc1noc(CCCC(=O)N2CCNC(=O)C2)n1`, the “Percent Effect” value (30.3 µM, […]) is recorded as 12.24%.

Regarding `COCC(=O)NCc1cc(=O)n2c(n1)CN(CC1CC1)CCC2.O=C(O)C(F)(F)F`, the “Percent Effect” value (30.3 µM, […]) is 0.4082%.

Take `COCC(=O)NCc1cc(=O)n2c(n1)CN(Cc1ccncc1)CCC2`: the “Percent Effect” value (30.3 µM, […]) was 55.54%.

Consider `COCC(=O)NCc1cc(=O)n2c(n1)CN(Cc1ccoc1)CCC2`, for which, where the note is “30.3 µM, […]”, the “Percent Effect” value came out at 10.68%.

On to `COCC(=O)NCc1cc(=O)n2c(n1)CN(Cc1ccsc1)CCC2`, for which the “Percent Effect” value (30 µM, 30.03 µM) is reported as 13.56%.

As for `COCC(=O)NCc1cc(=O)n2c(n1)CN(C)CCC2.O=C(O)C(F)(F)F`, the “Percent Effect” value (30.3 µM, […]) was found to be 39.76%.

For `COCCN1CCCn2c(nc(CNC(=O)COC)cc2=O)C1.O=C(O)C(F)(F)F`, for the setting “30.3 µM, […]”, the “Percent Effect” value is reported as 69.63%.

Regarding `COc1ccccc1CNC(=O)c1[nH]ncc1Cl`, under “30.3 µM, […]”, the “Percent Effect” value is listed as -12.27%.

In the case of `COc1ccc(CNC[C@@]2(COc3cccnc3)C[C@@H](O)[C@@H](O)C2)cc1.Cl`, for the setting “30.3 µM, […]”, the “Percent Effect” value was 14.18%.

As to `Cc1nc2ccnn2c(C)c1CCC(=O)N1CCN2CCCCC2C1` (configuration not stated), for the setting “30 µM”, the “Percent Effect” value is reported as 11.28%.

With `O=C(C1CCCCC1)N1CCCC([C@@H]2C[C@H](C(F)F)n3ncnc3N2)C1` (some centres not stated), under “30.3 µM, […]”, the “Percent Effect” value worked out at 0.241%.

Take `Cc1nc(N(C)CCCc2nccn2C)c2c(C)nn(C)c2n1`: the “Percent Effect” value (30.3 µM, […]) worked out at 1.733%.

Take `Cc1ccc(CN2CC[C@H]3[C@H](CC(Cn4cccn4)N3C)C2)s1.O=C(O)C(F)(F)F.O=C(O)C(F)(F)F.O=C(O)C(F)(F)F` (some centres not stated): under “30.3 µM, […]”, the “Percent Effect” value was -11.42%.

As to `CN1CC[C@H](N(C)Cc2ccccc2)C[C@H](O)C1`, the “Percent Effect” value (30.3 µM, […]) was found to be 20.46%.

Regarding `CN1CC[C@H](N(Cc2ccccc2)CC2CC2)C[C@H](O)C1`, the “Percent Effect” value (30.3 µM, […]) is 31.47%.

On to `CN1CC[C@H](N(Cc2ccccc2)Cc2ccccc2)C[C@H](O)C1`, for which the “Percent Effect” value (30.3 µM, […]) is given as 94.14%.

Turning to `CC(C)Sc1ncccc1C(=O)NCc1ccc(O)cc1`, the “Percent Effect” value (30 µM) is listed as 14.96%.

Take `CCN(CC)S(=O)(=O)NCC(O)c1c(Cl)cccc1Cl` (configuration not stated): the “Percent Effect” value (30.3 µM, […]) came to 62.85%.

For `CCN(C)S(=O)(=O)NCC(O)c1c(Cl)cccc1Cl` (configuration not stated), under “30.3 µM, […]”, the “Percent Effect” value is listed as 41.58%.

In the case of `CCCS(=O)(=O)NCC(O)c1c(Cl)cccc1Cl` (configuration not stated), the “Percent Effect” value (30.3 µM, […]) is reported as 7.191%.

As for `CCCc1nc(CN2CCCC2Cn2cccn2)cs1` (configuration not stated), the “Percent Effect” value (30.3 µM, […]) amounted to 31.37%.

`CCC(=O)N1CCC2(CC1)CC(CC(=O)N(C)C)c1ccc(F)cc12` (configuration not stated): the “Percent Effect” value (30.3 µM, […]) came to 35.94%.

`CCN1CCC2(CC1)CC(CC(=O)N(C)C)c1ccc(F)cc12` (configuration not stated): under “30.3 µM, […]”, the “Percent Effect” value is given as 64.47%.

Turning to `CN(C)C(=O)CC1CC2(CCN(CC3CC3)CC2)c2cc(F)ccc21.O=C(O)C(F)(F)F` (configuration not stated), the “Percent Effect” value (30 µM, 30.03 µM) is 16.14%.

Take `CCOc1ccc(CNCC(O)c2ccccc2)cc1Cl.Cl` (configuration not stated): the “Percent Effect” value (30.3 µM, […]) is recorded as 14.87%.

Consider `CC(=O)Nc1ccc(CNCC(O)c2ccccc2)cc1` (configuration not stated), for which the “Percent Effect” value (30.3 µM, […]) was -2.839%.

Regarding `CCc1ccc(CNC(=O)NC2CCCc3c2cnn3CCO)s1` (configuration not stated), for the setting “30.3 µM, […]”, the “Percent Effect” value was 21.53%.

Regarding `O=C(Cc1ccccn1)N1CCCC(c2nccn2CC2CCC2)C1` (configuration not stated), the “Percent Effect” value (30.3 µM, […]) was -1.281%.

`CCOc1ccccc1OC1CCN(Cc2ccn(C)c(=O)c2)CC1`: under “30 µM”, the “Percent Effect” value turned out to be 5.552%.

For `CCCS(=O)(=O)N1CCC(NC(=O)c2cc3ccccc3s2)CC1`, where the note is “30.3 µM, […]”, the “Percent Effect” value was determined as 22.53%.

On to `CCC(=O)N1CCC2(C=C(C(=O)N3CCCC3)c3ccccc32)CC1`, for which the “Percent Effect” value (30.3 µM, […]) came out at 11.1%.

`CCC(=O)N1CCC2(C=C(C(=O)N(C)C)c3ccccc32)CC1`: the “Percent Effect” value (30.3 µM, […]) worked out at 92.12%.

For `CC(C)N1CCC2(C=C(C(=O)N(C)C)c3ccccc32)CC1.O=C(O)C(F)(F)F`, the “Percent Effect” value (30.3 µM, […]) is reported as -11.73%.

As to `CN1CCC2(C=C(C(=O)N(C)C)c3ccccc32)CC1`, for the setting “30.3 µM, […]”, the “Percent Effect” value stood at 38.98%.

Take `CCN1CCC2(C=C(C(=O)N(C)C)c3ccccc32)CC1.O=C(O)C(F)(F)F`: the “Percent Effect” value (30.3 µM, […]) was 51.51%.

The values above are taken from ChEMBL document CHEMBL3988442, “University of Dundee, Small-Polar-MMV Screening Library” (2021).
